# Assay outcomes as filed in PubChem BioAssay.
# Sampled rows, rich in hits. Any-hit rate of the full collection: about 11%.
# HttQ103 aggreg: qHTS Multiplex Assay to Identify Dual Action Probes in a Cell Model of Huntington: Aggregate Formation (GFP); PC12 HttQ103-GFP aggregates, Acumen cytometry, 40 h; Potency, µM (doses to about 46.1 µM), for inactives: top-dose activity change, negative = inhibition, hits mostly inhibitors; actives 1.1% (n = 220,000); active means well fitted curve in the direction sought with a large enough effect; inconclusive means small, poorly fitted or top-dose-only effect, or another doubt; inactive means no such curve, though single readings can be large; an effect the other way counts as inactive or inconclusive; further: potency means the concentration at half of the fitted maximal effect; on the % scale 0 is the no-effect control and ±100 the full control effect; nearly all actives have a fitted effect of over 60% in size
#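 PC12 cells with ecdysone-inducible HTT exon1 Q103-GFP, induced by 100 nM tebufenozide, given compounds in a concentration series. GFP aggregates (1–25 um, 6 SD above background) counted in lysates by laser-scanning cytometry, 488 nm excitation.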
# HTT ATP protect: qHTS Multiplex Assay to Identify Dual Action Probes in a Cell Model of Huntington: Cytoprotection (ATP); actives 0.14% (n = 230,000); Potency, µM (titrated, usually from 56.4 µM), for inactives: cytoprotection (ATP increase), actives largely listed as activators; AID 1471, 2008; PC12 HTT-Q103 induced, cytoprotection, ATP luminescence, 40 h; active means well fitted curve in the direction sought with a large enough effect; inconclusive means small, poorly fitted or top-dose-only effect, or another doubt; inactive means no such curve, though single readings can be large; an effect the other way counts as inactive or inconclusive; further: potency means the concentration at half of the fitted maximal effect; % of control where 0% means no effect; nearly all actives have a fitted effect of over 45% in size
#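 Readout: ATPlite luminescence (ATP level). Model: stable PC12, inducible Htt exon1 Q103-GFP. Inducer: tebufenozide, 100 nM final. Compounds: dose series. No G418 in medium.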
# PNC inhibitor: High Content Assay for Compounds that inhibit the Assembly of the Perinucleolar Compartment; AID 2417, 2010; actives 3.1% (n = 140,000); PC3M PTB-GFP, PNC prevalence imaging, 16 h; active compounds read low; activity change (PNC), negative = inhibition, % at 10 µM;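 active means readout at or below -70, meaning at least 70% loss of cells showing the perinucleolar compartment, a nuclear body marking cancer cells; inconclusive means readout between -30 and a set limit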;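 further: plate controls were DMSO wells for no effect and camptothecin positive control wells for full effect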
#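 Compounds are pinned in duplicate onto adhered PC3M cells stably expressing GFP-tagged PTB and incubated 16 h at 37 C. Cells are then fixed, nuclei stained with Hoechst, and PNC-positive cells counted.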
# ALDH1A1 block: qHTS Assay for Inhibitors of Aldehyde Dehydrogenase 1 (ALDH1A1) | Aldehyde dehydrogenase 1A1 (Homo sapiens), P00352 | Purified ALDH1A1, NADH fluorescence, propionaldehyde substrate | Potency, µM (highest dose often 75.3 µM), for inactives: at the top dose activity, negative = inhibition, hits mostly inhibitors | actives 7.3% (n = 220,000);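 further: potency means the concentration at half of the fitted maximal effect; plate controls were no enzyme wells and a reference inhibitor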
# RGS12 GoLoco inh: qHTS Assay for Inhibitors of RGS12 GoLoco Motif Activity (Red Fluorophore) | Potency, µM (highest dose often 61.6 µM), for the others: at the highest dose activity, negative = inhibition, most hits filed as inhibitors | actives 0.44% (n = 230,000) | Guanine nucleotide-binding protein G(i) subunit alpha-1 (Homo sapiens), P63096 | Gai1:RGS12 GoLoco peptide FP, rhodamine, 10 min | AID 880, 2007; active means well fitted inhibition curve with a large enough effect, not every such curve was filed as active; inactive means no such curve, though single readings can be large or run the other way; further: potency means the concentration at half of the fitted maximal effect; on the % scale 0 is the no-effect control and ±100 the full control effect; nearly all actives have a fitted effect of over 30% in size
# Target sequence (P63096 whole entry, looked up): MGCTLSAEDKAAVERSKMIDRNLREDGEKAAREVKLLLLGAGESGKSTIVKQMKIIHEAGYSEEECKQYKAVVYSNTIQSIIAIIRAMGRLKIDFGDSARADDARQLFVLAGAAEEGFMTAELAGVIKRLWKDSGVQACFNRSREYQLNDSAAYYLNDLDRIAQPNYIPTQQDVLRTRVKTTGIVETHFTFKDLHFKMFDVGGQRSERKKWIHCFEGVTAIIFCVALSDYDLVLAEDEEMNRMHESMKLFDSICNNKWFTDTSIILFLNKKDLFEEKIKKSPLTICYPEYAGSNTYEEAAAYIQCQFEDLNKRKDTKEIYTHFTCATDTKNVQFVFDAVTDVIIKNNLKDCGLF
# HPGD inh: qHTS Assay for Inhibitors of HPGD (15-Hydroxyprostaglandin Dehydrogenase); 15-hydroxyprostaglandin dehydrogenase [NAD(+)] (Homo sapiens), P15428; purified HPGD, NADH fluorescence kinetic, PGE2 substrate; Potency, µM, for inactives: top-dose activity change, negative = inhibition, usual class: inhibitors; actives 4.3% (n = 150,000); AID 894, 2007; further: potency means the concentration at half of the fitted maximal effect; on the % scale 0 is the no-effect control and ±100 the full control effect
# Target sequence (P15428 whole entry, looked up): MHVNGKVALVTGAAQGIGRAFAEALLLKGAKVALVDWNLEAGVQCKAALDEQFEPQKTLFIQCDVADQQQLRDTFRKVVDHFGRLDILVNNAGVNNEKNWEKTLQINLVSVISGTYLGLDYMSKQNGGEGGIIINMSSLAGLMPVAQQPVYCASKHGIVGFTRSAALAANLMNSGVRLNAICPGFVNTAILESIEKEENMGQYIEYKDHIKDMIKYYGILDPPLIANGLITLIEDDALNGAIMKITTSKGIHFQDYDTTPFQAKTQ
#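 20 nM HPGD preincubated 15 min at room temperature with compound in 50 mM Tris-HCl pH 8, 0.01% Tween 20. Started with 1 mM NAD+ and 30 uM prostaglandin E2; NADH fluorescence (360/450 nm) read 5 times over 30-s intervals, last minus first.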
# Starred values were filed as active, the others as inactive; ? = inconclusive; . = no result given; [ ] = dose if it differs, or a comment. Unless noted, the call rests on the fitted dose curve; in most records, active means well fitted inhibition curve with a large enough effect (not every such curve was filed as active); inconclusive means small, poorly fitted or top-dose-only effect, or another doubt; inactive means no such curve, though single readings can be large or run the other way.
SMILES,HttQ103 aggreg,HTT ATP protect,PNC inhibitor,ALDH1A1 block,RGS12 GoLoco inh,HPGD inh
CN1CCCC2(CCN(C(=O)c3cccc(F)c3)CC2)C1,.,9%,.,-4%,-14%,-2%
CCOC(=O)C(=O)/C(=C\N(C)C)c1onc(-c2c(Cl)cccc2Cl)c1C(=O)OC,1%,-10%[10 µM],?,11%,1%,14µM*
CSc1nnc2c(n1)OC(c1ccccn1)N(C(C)=O)c1ccccc1-2 (stereo not given),12%,19%,.,18%,18%,.
Cc1ccc(S(=O)(=O)Oc2ccccc2/C=C2\SC(=O)NC2=O)cc1,.,.,.,13µM*,27%,.
CN1c2ccccc2N(C)C1(C)c1ccccc1,-14%,-19%[10 µM],-7,?,1.3µM*,-11%
Cc1cccc(NC(=O)CSc2nnc(-c3cc(C)n(-c4ccccc4)c3C)o2)c1C,-9%,-39%[10 µM],2,?,-6%,-18%
Cc1cc(C)c(NC(=O)C2C3/C=C\CCCCC32)c(C)c1 (stereo not given),-4%,-7%,-15,6%,9%,1%
CCCc1cc(=O)oc2cc(C)cc(O)c12,?,-48%[10 µM],9,8.9µM*,2%,-15%
Cc1ccc(C(=O)NCCCNc2ccccc2[N+](=O)[O-])cc1,23%,-36%,.,2.2µM*,15%,.
Cc1cc(=O)oc(C)c1C(=O)NCc1ccccc1,11%,2%,47,4%,-10%,-6%
NC(N)=NCC1COc2ccccc2O1 (stereo not given),-4%,-5%,.,.,.,.
COC(=O)c1c(C)nc(C)c(C(=O)OC)c1-c1ccc(OC)c(OC)c1,.,.,.,16%,4%,.
CC(C)CCNC(=O)C12CN(Cc3ccccc3)CC1C(c1ccc([N+](=O)[O-])cc1)=NO2 (stereo not given),3%,-15%[10 µM],?,2.8µM*,-16%,-22%
S=c1nc[nH]c2nc[nH]c12,.,-145%,.,7.9µM*,-16%,?
Nc1nn(-c2ccccc2)c(N)c1N=Nc1ccccc1,-22%,-23%[10 µM],-20,5%,-2%,-20%
O=C1c2ccccc2C(=O)N1CCCc1nc(-c2ccccn2)no1,-4%,34%,-107*,-2%,6%,-10%
COc1ccccc1NC(=O)CN1C(=O)C(C)SC(C)C1=O (stereo not given),-4%,-6%[10 µM],-99*,9%,-3%,-3%
O=C(NCCC1=CCCCC1)c1ccc(Br)o1,5%,-7%,?,3.5µM*,-11%,-17%
Cc1cc(NC(=O)CSc2nnc(NC(=O)C3CC(=O)N(c4ccccc4)C3)s2)no1 (stereo not given),8%,?,25,-2%,5%,-13%
NS(=O)(=O)c1ccc(O)c(NC(=O)c2ccc([N+](=O)[O-])o2)c1,-5%[9.22 µM],-12%[10 µM],.,2.5µM*,-27%,.
O=S(=O)(CCN(CCS(=O)(=O)C(F)(F)F)CC1CCCO1)C(F)(F)F (stereo not given),16%,-37%,-3,7.1µM*,-14%,-13%
CCN1/C(=C/c2ccc3cc(C)ccc3[n+]2CC)Sc2cc(C)ccc21,1µM*,-140%,.,?,171%,.
O=C(O)c1ccc([N+](=O)[O-])c(P(=O)(O)O)c1,.,-24%[10 µM],.,0%[13.5 µM],3%[14.2 µM],-5%
CC(=O)Nc1cccc(NC(=O)CS(=O)(=O)c2cn(CC(=O)N3CCOCC3)c3ccccc23)c1,-3%,-35%,.,-4%,-1%,.
C/C(=N\NC(=S)Nc1ccc(F)cc1)C1CC1,7%,11%,?,15µM*,-3%,0%
SMILES,HttQ103 aggreg,HTT ATP protect,PNC inhibitor,ALDH1A1 block,RGS12 GoLoco inh,HPGD inh
CCc1ccccc1N(C1=NCCCS1)S(=O)(=O)c1ccc(C(C)(C)C)cc1,2%,19%[10 µM],?,0.79µM*,-1%,-17%
O=C1c2ccccc2-c2onc3ccc(N4CCCC4)c1c23,-5%,-77%,.,22µM*,-200%,.
COc1ccc(C2/C=C\CN(S(=O)(=O)c3ccc(C)cc3)CC(=O)N2Cc2ccc(F)cc2)cc1 (stereo not given),-10%[9.22 µM],-21%[10 µM],.,.,4%,.
CCOC(=O)c1c(C)oc2c1c(C(c1ccncc1)N1CCOCC1)c(O)c1ccccc12 (stereo not given),19%,6%[10 µM],-27,13µM*,18%,-27%
CC1CCN(S(=O)(=O)c2ccc3c(c2)oc(=O)n3CC(=O)N2c3ccccc3CC2C)CC1 (stereo not given),-21%,8%,-11,5%,18%,-9%
COc1cccc(CN(C)C(=O)c2cc(COc3ccc4ncccc4c3)on2)c1,11%[9.22 µM],20%[10 µM],.,1%,3%,.
O=c1cc(O)cc(/C=C\c2ccc(O)c(O)c2)o1,.,-33%[1.9 µM],.,.,.,.
COc1cc(C2NC(C(=O)O)Cc3c2[nH]c2ccccc32)cc(OC)c1OC (stereo not given),4%,-4%[10 µM],?,?,1%,-2%
O=C(Nc1nnc(C2CC2)s1)c1cccnc1Oc1ccc(Cl)cc1,0%[9.22 µM],-15%[10 µM],.,.,33%,.
O=C(O)CCCSc1nccn1-c1ccccc1,-10%,-20%,.,9%,-3%,.
Cc1cc(C(=O)C(C)Sc2cccc[n+]2[O-])c(C)n1-c1ccc(Cl)cc1 (stereo not given),-18%,-18%,.,?,11%,.
C/C(N)=C(/C#N)C(=O)COC(=O)c1oc2ccccc2c1COC(C)C,-8%,-16%,.,-2%,5%,.
CC1=C(C(=O)OC(C)C)C(c2ccccc2)NC(=S)N1C (stereo not given),2%,-14%[10 µM],?,?,8%,-11%
O=C(CN(c1cccc(Cl)c1)S(=O)(=O)c1ccc(Cl)cc1)N1CCc2ccccc2C1,6%,.,-5,-1%,5%,-17%
O=C(C1CCN(C2CC(=O)N(c3ccc(Cl)cc3)C2=O)CC1)N1CCOCC1 (stereo not given),16%,-7%,-6,13µM*,-14%,-9%
COc1ccccc1/C=C/C(=O)Nc1cccc(S(=O)(=O)NC2=NCCCCC2)c1,-5%,-21%,.,-7%,0%,.
CN(C)S(=O)(=O)c1cc(NC(=O)CN2CCN(c3ccccc3)CC2)ccc1Cl,25%,4%[1.9 µM],-25,-3%,-10%,3%
COC(=O)C1=C(C)NC(C)=C(C(=O)OC)C1c1cc2ccc(C)cc2[nH]c1=O,4%,-17%[10 µM],14,?,3%,-15%
N#Cc1ccc(N/N=C/c2ccccc2)c([N+](=O)[O-])c1,15%,.,.,7%,3%,.
